The subject of one experiment is ICS. The experiment is described as follows: qHTS profiling for inhibitors of Plasmodium falciparum proliferation (AID 504749). Also: potency is read from the fitted curve at half-maximal effect. Particulars: P. falciparum in erythrocytes, SYBR Green DNA, 72 h; series mostly up to 28.7 µM. Summed up: (§1)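 Quantitative HTS: compounds pinned into medium, infected erythrocytes added (0.3% parasitemia, 2.5% hematocrit), 72 h culture at 37 C under 5% CO2. Saponin/Triton lysis with SYBR Green I, overnight RT, then fluorescence read.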

For a further experiment, the system named is JCK. The description is as above. Particulars: P. falciparum in erythrocytes, SYBR Green DNA, 72 h; series mostly up to 28.7 µM. Summed up:
as §1

For a further experiment, the system named is N140. The experiment is described as above. Particulars: P. falciparum in erythrocytes, SYBR Green DNA, 72 h; series mostly up to 28.7 µM. Summed up:
as §1

The next experiment has as its system P94_40. Described as above. The settings on record: P. falciparum in erythrocytes, SYBR Green DNA, 72 h; series mostly up to 28.7 µM. Summed up: as §1
The test system of another experiment is PC15. Described as above. The settings on record: P. falciparum in erythrocytes, SYBR Green DNA, 72 h; series mostly up to 28.7 µM. Summed up:
as §1

The next experiment deals with PC26. The experiment is described as above. The settings on record: P. falciparum in erythrocytes, SYBR Green DNA, 72 h; series mostly up to 28.7 µM. Summed up: as §1
Another experiment concerns PC49. Described as above. The settings on record: P. falciparum in erythrocytes, SYBR Green DNA, 72 h; series mostly up to 28.7 µM. An outline of the steps:
as §1

The subject of a further experiment is TAB109. The experiment is described as above. Particulars: P. falciparum in erythrocytes, SYBR Green DNA, 72 h; series mostly up to 28.7 µM. An outline of the steps:
as §1

Another experiment concerns KB-3-1. As to the kind of experiment: Cytotoxic Profiling of Annotated Libraries Using Quantitative High-Throughput Screening (AID 1296008). Also: % is scaled to controls: 0 for no effect and ±100 for the full control effect. Particulars: Five cell lines viability, CellTiter-Glo ATP luminescence, 48-72 h; max response: hits give low values. Summed up: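 Compounds were pin-transferred onto cells and incubated 48 or 72 hr at 37 degree Celsius, 95% humidity. CellTiter-Glo was added, plates sat 10 min at room temperature, then ATP-coupled luminescence was imaged as the viability read-out.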
(In general: ATP-based viability assays read luminescence as a measure of living cells.)

The subject of another experiment is P93_24. As to the kind of experiment: qHTS profiling for inhibitors of Plasmodium falciparum proliferation (AID 504749). Also: potency is read from the fitted curve at half-maximal effect. Particulars: P. falciparum in erythrocytes, SYBR Green DNA, 72 h; series mostly up to 28.7 µM. Summed up: as §1
Background: Quantitative high-throughput screening tests each substance at several concentrations.

Another experiment has as its system PAD. Described as above. The settings on record: P. falciparum in erythrocytes, SYBR Green DNA, 72 h; series mostly up to 28.7 µM. Summed up:
as §1

A further experiment deals with SC27B. The experiment is described as above. Particulars: P. falciparum in erythrocytes, SYBR Green DNA, 72 h; series mostly up to 28.7 µM. Summed up:
as §1

For another experiment, the system named is TAB113. The description is as above. Particulars: P. falciparum in erythrocytes, SYBR Green DNA, 72 h; series mostly up to 28.7 µM. An outline of the steps: as §1
The next experiment deals with TAB165. Described as above. The settings on record: P. falciparum in erythrocytes, SYBR Green DNA, 72 h; series mostly up to 28.7 µM. An outline of the steps: as §1
Another experiment deals with W2. Described as above. Particulars: P. falciparum in erythrocytes, SYBR Green DNA, 72 h; series mostly up to 28.7 µM. Summed up: as §1

Where “and” joins values, the source holds several entries; their conditions need not be identical. Identical values can stand only once. Records with an inconclusive call do not appear. A number with no mark means an inactive call. Calls of active or inactive are those of the source. Calls follow the shape of the dose curve; as a rule, active = well fitted inhibition curve with a large enough effect; inconclusive = small, poorly fitted or top-dose-only effect; inactive = flat fitted curve, though single readings scatter.
Also: nearly all actives have a fitted effect of over 60% in size.

For the compound `CC(C)CCCCCCc1ccc(O)cc1`, the Potency in the experiment on ICS and in the experiment with P94_40 was 12.6 µM (active) in each case. Further, the Potency entry in the experiment with JCK, with N140, with PC15, with PC26, in the experiment on PC49 and in the experiment on TAB109 was “inactive” each time. In addition, the max response in the experiment on KB-3-1 was -10.4%.
`CCCCCCCCCCCCCCCCCCCCCC(=O)Nc1ccn([C@@H]2O[C@H](CO)[C@@H](O)[C@@H]2O)c(=O)n1`: the Potency entry in the experiment on JCK, with N140, in the experiment on P93_24, with P94_40, in the experiment on PAD and with PC15 was “inactive” in each case. Further, the Potency entry in the experiment with PC26, in the experiment with PC49, in the experiment on SC27B, with TAB109, with TAB113 and in the experiment with TAB165 was “inactive” throughout. Also, the max response in the experiment with KB-3-1 was 3.81%.
As for `CCCCCCCCCCCCCCCCOCCOCCOCCOCCOCCOCCOCCOCCOCCOCCOCCOCCOCCOCCOCCOCCOCCOCCOCCOCCO`, the Potency is 4.47 µM (active) with ICS; 10 µM (active) in the experiment on N140; 11.2 µM (active) in the experiment on P93_24; 11.2 µM (active) in the experiment on PC15; 12.6 µM (active) in the experiment on PC49; 12.6 µM (active) in the experiment with TAB109. The results for the Potency with TAB165 and in the experiment with W2 were 14.1 µM (active) and 6.75 µM (active), respectively. Besides, the max response with KB-3-1 was -16.1%.
For `S=C1SCN(Cc2ccccc2)CN1Cc1ccccc1`, the Potency result in the experiment on ICS, with JCK, with N140, in the experiment on P94_40, in the experiment with PAD and in the experiment on PC15 was “inactive” throughout. Further, the Potency result in the experiment on PC26, in the experiment with PC49, with SC27B, in the experiment on TAB109, with TAB113 and in the experiment with TAB165 was “inactive” throughout. For the same compound, the Potency result in the experiment with W2 is “inactive”. Further, the max response in the experiment with KB-3-1 is 37.7%.
For `CSCCC(N)C(=O)O` (stereo not drawn), the Potency result in the experiment on ICS, in the experiment on JCK, with N140, in the experiment on P94_40, in the experiment on PAD and with PC15 was “inactive” each time. Also, the Potency result with PC49, in the experiment on SC27B, in the experiment on TAB109, with TAB113, in the experiment on TAB165 and in the experiment with W2 was “inactive” throughout. Moreover, the max response with KB-3-1 is 3.08%.
In the case of `O=C(OCc1ccccc1)c1cccnc1`, the Potency entry in the experiment on JCK, with N140, in the experiment on P93_24, with P94_40, in the experiment with PAD and in the experiment on PC15 was “inactive” each time. Besides, the Potency result in the experiment on PC26, with PC49, with SC27B, in the experiment with TAB109, in the experiment on TAB113 and with TAB165 was “inactive” in each case. Further, the max response in the experiment with KB-3-1 was -9.74%.
Take `COc1ccc(/C=C/C(=O)OCCC(C)C)cc1`: the Potency entry in the experiment with ICS, in the experiment on JCK, in the experiment on P93_24, with P94_40, with PAD and with PC15 was “inactive” throughout. Further, the Potency result with PC26, in the experiment on PC49, with SC27B, in the experiment with TAB109, in the experiment on TAB113 and in the experiment with TAB165 was “inactive” each time. Also, in the experiment with W2, the Potency result is “inactive”. In the experiment with KB-3-1, the max response was -0.838%.
`CC(C)=CCC/C(C)=C/CC/C(C)=C/CC/C=C(\C)CC/C=C(\C)CCC=C(C)C`: the Potency entry in the experiment with ICS, in the experiment on N140, in the experiment with P93_24, in the experiment on P94_40, with PAD and in the experiment on PC15 was “inactive” throughout. For the same compound, the Potency entry in the experiment with PC26, with SC27B, in the experiment on TAB109, in the experiment on TAB113 and in the experiment on TAB165 was “inactive” throughout. For the same compound, the max response with KB-3-1 is 6.34% and -6.32%.
Turning to `Cc1cc(C)c(NC(=O)C[C@H](CC(=O)O)c2cccc3ccccc23)c(C(=O)N2CCC3(CCCC3)CC2)c1`, the Potency entry with JCK, with N140, with P93_24, in the experiment on P94_40, in the experiment with PAD and in the experiment with PC15 was “inactive” each time. For the same compound, the Potency result in the experiment on PC26, in the experiment with PC49, in the experiment with SC27B, in the experiment on TAB109, in the experiment with TAB113 and in the experiment with TAB165 was “inactive” throughout. Besides, in the experiment with KB-3-1, the max response is -2.39%.
With `CN1CCCC(CN2c3ccccc3Sc3ccccc32)C1` (stereo not drawn), the Potency in the experiment on ICS was 12.6 µM (active); in the experiment with N140, 8.91 µM (active); in the experiment on TAB109 it was 11.2 µM (active); in the experiment with TAB165, 12.6 µM (active); in the experiment with W2 it was 3.38 µM (active). Also, the Potency entry in the experiment on JCK and with PC49 was “inactive” each time. Moreover, the max response in the experiment on KB-3-1 is -10.2%.
On to `OCc1ccccc1`, for which the Potency in the experiment on ICS was 2.24 µM (active); in the experiment with PC15, 10 µM (active); in the experiment with W2, 5.36 µM (active). Also, the max response in the experiment on KB-3-1 was 7.88%.
`CN(C)CCC=C1c2ccccc2C(C)(C)c2ccccc21`: the Potency is 7.94 µM (active) in the experiment with ICS and 3.38 µM (active) in the experiment on W2. The Potency entry with JCK, with PC49 and in the experiment on SC27B was “inactive” throughout. For the same compound, the max response in the experiment on KB-3-1 is -19.1%.
Consider `N=C(N)c1ccc(/C=C/c2ccc(C(=N)N)cc2O)cc1`, for which the Potency with ICS was 1.26 µM (active); in the experiment on N140 it was 17.8 µM (active); in the experiment on P94_40 it was 8.91 µM (active); with PC15 it was 12.6 µM (active); in the experiment on PC26 it was 8.49 µM (active); with SC27B, 10 µM (active). Besides, the Potency is 17.8 µM (active) in the experiment on TAB109, 3.98 µM (active) with TAB113 and 4.47 µM (active) with TAB165. In addition, in the experiment with JCK, the Potency entry is “inactive”. Moreover, the max response in the experiment with KB-3-1 was -19%.
Regarding `O=C1c2ccccc2C(=O)C1c1ccc(Cl)cc1`, the Potency result in the experiment on JCK, in the experiment on N140, with P93_24, with P94_40, with PAD and with PC15 was “inactive” in each case. Moreover, the Potency result in the experiment on PC26, in the experiment on PC49, in the experiment on SC27B, in the experiment on TAB109, in the experiment with TAB113 and with TAB165 was “inactive” throughout. Moreover, the Potency result with W2 was “inactive”. The max response in the experiment with KB-3-1 is -7.12%.
